Compounds with a hit are over-represented: about 0.43% of the library has one in this group of screens.
GLA spleen mod: inhibits or activates alpha-galactosidase in human spleen homogenate | 0.008% of 240,000 active | human spleen homogenate, 4MU-alpha-Gal fluorescence, 40 min | Potency, µM (series often up to 80 µM), for inactives: top-dose activity change, negative = inhibition, usual class: inhibitors | P06280 | AID 2107;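 note: potency is the fitted concentration of half-maximal effect; 0% = enzyme with vehicle and -100% = no enzyme basal signal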
Target sequence (P06280 32-429 limits assumed): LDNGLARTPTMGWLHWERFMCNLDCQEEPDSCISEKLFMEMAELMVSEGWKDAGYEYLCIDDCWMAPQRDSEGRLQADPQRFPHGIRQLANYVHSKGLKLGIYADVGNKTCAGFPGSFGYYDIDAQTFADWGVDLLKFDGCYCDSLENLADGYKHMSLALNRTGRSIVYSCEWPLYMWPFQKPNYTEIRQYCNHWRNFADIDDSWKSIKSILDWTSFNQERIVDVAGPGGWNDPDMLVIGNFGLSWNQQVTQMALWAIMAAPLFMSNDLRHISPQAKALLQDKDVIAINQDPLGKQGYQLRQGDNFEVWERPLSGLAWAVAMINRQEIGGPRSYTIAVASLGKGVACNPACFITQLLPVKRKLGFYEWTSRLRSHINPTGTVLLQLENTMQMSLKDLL
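qHTS titration in buffer at pH 5.0. Alpha-galactosidase activity in spleen homogenate was measured via 4-methylumbelliferone release from 1 mM fluorogenic substrate after 40 min at 37C and a pH 10 stop. AC50 came from Hill fits of control-normalized data.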
N370S GC: inhibitors or activators of N370S glucocerebrosidase for Gaucher disease. Potency, µM (titrated, usually from 59.4 µM), for the others: at the top dose activity change, negative = inhibition, actives largely listed as inhibitors. 0.092% of 330,000 active. AID 2101. N370S GC spleen homogenate, 4MU-glucoside fluorescence. P04062;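 note: potency is the fitted concentration of half-maximal effect; 0% = full enzyme activity and -100% = no enzyme basal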
GAA spleen mod: lysosomal alpha-glucosidase (human) modulation. P10253. human spleen homogenate, 4-MU-alpha-glucoside fluorescence. Potency, µM (highest dose often 79.9 µM), inactives show at the highest dose activity change, negative = inhibition, usual class: inhibitors. 0.006% of 240,000 active;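 note: potency is the fitted concentration of half-maximal effect; 0% = enzyme with vehicle and -100% = no enzyme basal signal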
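Human spleen homogenate (1 ug) with 4-methylumbelliferyl-alpha-D-glucopyranoside (1 mM final) in 50 mM citrate/phosphate pH 5.0, 0.01% Tween-20; 40 min at 37 C. Stopped at pH 10; 4-MU fluorescence Ex 365/Em 440 nm; AC50 by Hill fit.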
GAA glycogen mod: alters human alpha-glucosidase cleavage of glycogen; Potency, µM (highest dose often 76.4 µM), inactives show top-dose activity change, negative = inhibition, actives largely listed as inhibitors; 0.38% of 300,000 active; AID 2100; recombinant GAA, glycogen substrate, Amplex Red glucose oxidase fluorescence;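 note: potency is the fitted concentration of half-maximal effect; 0% = full enzyme reaction and -100% = no-enzyme basal signal; the screen sought inhibitors and activators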
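Recombinant human alpha-glucosidase (4 nM final) hydrolysed bovine liver glycogen (30 ug) for 40 min at 37 C in pH 5.0 citrate/phosphate with 0.01% Tween-20. Released glucose detected by glucose oxidase/Amplex Red, Ex 573/Em 610 nm. Compounds up to 77 uM; AC50 from Hill fits.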
GAA inh: inhibitors of human lysosomal alpha-glucosidase; P10253; purified human GAA, 4-MU-alpha-glucoside fluorescence; Potency, µM (series often up to 76.9 µM), without a hit: at the highest dose activity change, negative = inhibition, most hits filed as inhibitors; 0.005% of 200,000 active;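 note: potency is the fitted concentration of half-maximal effect; plate controls were uninhibited enzyme wells for no effect and no-enzyme background for full effect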
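AC50 values come from Hill fits of compound titrations (up to 77 uM) against 4 nM human enzyme. Substrate 4-methylumbelliferyl-alpha-D-pyranoside at 400 uM, pH 5.0 citrate buffer, 20 min room temperature; fluorescence Ex 365/Em 440 after alkaline stop.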
GLA inh pH 4.5: alpha-galactosidase A (human) inhibition, pH 4.5. purified enzyme, 4-MU-alpha-Gal fluorescence, pH 4.5. AID 1467. P06280. activity change, negative = inhibition, % at 105 µM. 230,000 tested, under 10 active;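 note: 0% = full activity with enzyme and -100% = basal without enzyme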
* marks the source's active call; other numbers are inactive results; ? = inconclusive; nt = not tested or not shown; [ ] = dose if it differs, or a comment. Calls come from the whole dose curve; as a rule, active = well fitted curve in the direction sought with a large enough effect; inconclusive = small, poorly fitted or top-dose-only effect, or another doubt; inactive = no such curve, though single readings can be large; an effect the other way counts as inactive or inconclusive.

SMILES | GLA spleen mod | N370S GC | GAA spleen mod | GAA glycogen mod | GAA inh | GLA inh pH 4.5
Oc1ccc(/C=N/Nc2nccnc2Cl)cc1 | 2% | -18% | -7% | 11µM* | -11% | 0
CCCCCC(O)/C=C/C=C\CCCCCCCC(=O)O (configuration not stated) | 6% | 6% | 1% | nt | nt | 5
O=C1CC(Nc2ccccc2)C(=O)N1c1ccc(N2CCOCC2)cc1 (configuration not stated) | 9% | -24% | -5% | 6% | -8% | 8
Cc1ccc(NC(=O)CN2C(=O)COc3ccc(S(=O)(=O)N4CCCCCC4)cc32)cc1Cl | nt | nt | nt | -5%[76.3 µM] | nt | nt
COc1ccc(-c2nc(C#N)c(NCC3CCCO3)o2)cc1 (configuration not stated) | -18% | 0% | -16% | 28µM* | -8% | 1
Cc1cccc(CNc2ncc(-c3cccc([N+](=O)[O-])c3)n2C)c1 | -2% | -4% | 3% | ? | -1% | 3
Cc1ccc(S(=O)(=O)Nc2nc(C)c(NC(=O)OCCCl)s2)cc1 | -7% | 4% | -6% | 22µM* | -4% | 4
CCCCCCC1(C)NC(=S)N(c2ccccc2)N1 (configuration not stated) | -8% | 9% | -6% | ? | -4% | 4
C#CCOCCOCCOCCNc1nc(N2CCN(C(=O)CCCCCCCCCCNC(=O)[C@H](CCCCN)n3cc(CCO)nn3)CC2)nc(N2CCN(C(=O)CCCCCCCCCCNC(=O)[C@H](CCCCN)n3cc(C[C@@H](C)CC)nn3)CC2)n1 | nt | 14µM* | nt | nt | nt | nt
CCC(=O)N1CCc2cc(Br)cc(S(=O)(=O)CCC(=O)N3CCN(c4ccccc4F)CC3)c21 | nt | nt | nt | 7%[76.3 µM] | nt | nt
COC(=O)C1=C(C)[C@H](O)[C@@H](C)[C@](C)(c2cc(OC)c(C)c(OC)c2COc2ccccc2)O1 | 12% | 5% | -8% | nt | nt | 0
CCOc1ccc(NC(=O)N2CCC(CN3CCc4ccccc4C3)CC2)cc1 | nt | nt | nt | 50µM* | nt | nt
O=C(NCCCCc1ccccc1)C12CN(Cc3ccccc3)CC1C(c1ccc([N+](=O)[O-])cc1)=NO2 (configuration not stated) | -8% | 10µM* | -4% | -1% | ? | -19
CCCCn1cnc2c(c(-c3ccccc3)c(-c3ccccc3)n2Cc2ccco2)c1=N | -1% | ? | 2% | 4% | nt | -3
Cc1cc(C)c2c(-n3cccc3)c(C(=O)NNS(=O)(=O)c3ccc(Br)cc3)sc2n1 | 6% | ? | -6% | 18µM* | -5% | -5
CCC(=O)N1CCc2cc(Br)cc(S(=O)(=O)CCC(=O)N3CCN(c4cc(C)ccc4C)CC3)c21 | nt | nt | nt | 7%[76.3 µM] | nt | nt
CCOC(=O)c1sc(-c2ccc(Br)cc2)cc1N | 3% | 2%[12.8 µM] | -3% | -7% | 8% | -5
FC(F)(F)c1cccc(NC(=S)NNC(=S)NCc2ccccc2)c1 | -2% | 7% | -5% | 12µM* | ? | -19
COc1cccc([C@@H]2Oc3ccc(OC)cc3C(=O)[C@H]2OC(=O)NS(=O)(=O)c2ccc(C)cc2)c1 | 8% | 1% | -4% | nt | nt | -3
COc1ccc2[nH]c(C(=O)O)c(NS(=O)(=O)c3ccc(Cl)s3)c2c1 | 10% | 9% | 7% | 9.9µM* | 7% | 5
Cc1ccc(N2C(=O)C3Sc4[nH]c(=O)sc4C(c4ccccc4)C3C2=O)cc1 (configuration not stated) | 1% | 11% | 1% | 31µM* | 4% | 5
[O-]/[N+](=C\c1ccccc1)[C@@H]1CCCC[C@@H]1/[N+]([O-])=C/c1ccccc1 | 6% | -1% | 2% | 40µM* | 7% | -9
Cc1ccc2[nH]c(=O)c(-c3nc4ccccn4c3NCc3ccco3)cc2c1 | -2% | 0% | 4% | 32µM* | -6% | -4
O=C(Nc1c(-c2ccccc2)nc2ccc(Cl)cn12)c1cccs1 | 2% | -4% | -4% | 5% | -5% | 4
CCOc1c(Br)cc(CNc2ccc(N3CCN(C(C)=O)CC3)cc2)cc1OC | 1% | -29% | -1% | 32µM* | nt | -9
SMILES | GLA spleen mod | N370S GC | GAA spleen mod | GAA glycogen mod | GAA inh | GLA inh pH 4.5
Cc1ccc2nc(-c3ccc(O)cc3)c(Nc3ccc4c(c3)OCCO4)n2c1 | 11% | ? | 4% | 14µM* | 1%[15.4 µM] | -12
COc1cc(/C=C(\C#N)C(=O)N2CCCCC2)ccc1O | nt | ? | nt | -2%[76.3 µM] | nt | nt
CCOc1ccc(NC(=O)[C@@H](c2ccccc2)N2Cc3ccccc3C2=O)cc1 | nt | nt | nt | 8%[76.3 µM] | nt | nt
Oc1ccc(-c2csc(Nc3ncccn3)n2)cc1O | 1% | -5% | 6% | 7µM* | -3% | -11
CC1CCc2c(nc3ncnn3c2N2CCN(c3ccccc3F)CC2)C1 (configuration not stated) | ? | -3% | -5% | 1% | -3% | -3
CN(C)S(=O)(=O)c1cc(NC(=O)CN2CCN(c3ccccc3)CC2)ccc1Cl | 0% | -4% | -25% | -8% | ? | 5
c1ccc2c(c1)SCc1c-2[nH]c2ccccc12 | -6% | 0% | -2% | nt | nt | nt
